Source: ChEMBL document CHEMBL4513135, “CO-ADD screening of IQOG CSIS (Spain) compounds”
Potency and affinity values are given separately.

Key:
Klebsiella pneumoniae = settings: Concentration 32 ug.mL-1; ASSAY_TEST Inhibition of Bacterial Growth; detection method Absorption (OD600); MEDIA CAMHB; plate type 384well; NBS; CORNING #3640; time 18 hr
Candida albicans = settings: 32 ug/mL
Cryptococcus neoformans = settings: Concentration 32 ug.mL-1; ASSAY_TEST Inhibition of Fungal Growth; detection method Resazurin; Absorption (OD600-OD570); plate type 384well; NBS; CORNING #3640

Work on COc1cccc(C=C2N=C(c3ccccc3)OC2=O)c1OC(C)=O yielded an Inhibition (Klebsiella pneumoniae) of 0.25%, an Inhibition (Candida albicans) of -1.1% and an Inhibition (Cryptococcus neoformans) of -5.03%.
With N#CC1=C(N)Oc2c(ccc3ccccc23)C1c1cccc([N+](=O)[O-])c1 (stereo unspecified) the Inhibition (Klebsiella pneumoniae) was 11.95%, the Inhibition (Candida albicans) was 2.35% and the Inhibition (Cryptococcus neoformans) was -36.01%.
With C#CCN(C)c1nc(NCCC2CCN(Cc3ccccc3)CC2)c(C#N)cc1C#N.Cl the Inhibition (Klebsiella pneumoniae) was 3.63%, the Inhibition (Candida albicans) was -0.31% and the Inhibition (Cryptococcus neoformans) was 0.75%.
With COc1ccc2cc(C3C(C(C)=O)=C(C)Oc4nc5c(c(N)c43)CCCCC5)c(Cl)nc2c1 (stereo unspecified) the Inhibition (Klebsiella pneumoniae) was 0.78%, the Inhibition (Candida albicans) was 3.71% and the Inhibition (Cryptococcus neoformans) was -8.4%.
Work on CC1(C)OS(=O)(=O)C2=C1NC(N)=C(C#N)C2c1ccccc1 (stereo unspecified) yielded an Inhibition (Klebsiella pneumoniae) of 11.24%, an Inhibition (Candida albicans) of 0.27% and an Inhibition (Cryptococcus neoformans) of -2.35%.
COc1ccc(C2c3ccc4ccccc4c3Oc3nc4c(c(N)c32)CCCC4)c(OC)c1 (stereo unspecified) gave an Inhibition (Klebsiella pneumoniae) of 4.09%, an Inhibition (Candida albicans) of 0.01% and an Inhibition (Cryptococcus neoformans) of -0.17%.
For O=C(Cc1ccccc1)N/N=C/c1c[nH]c2ccccc12, the Inhibition (Klebsiella pneumoniae) was 20.21%, the Inhibition (Candida albicans) was 3.09% and the Inhibition (Cryptococcus neoformans) was -2.34%.
Work on COC(=O)C(=Cc1ccc(OC)cc1)NC(C)=O yielded an Inhibition (Klebsiella pneumoniae) of 12.98%, an Inhibition (Candida albicans) of -0.11% and an Inhibition (Cryptococcus neoformans) of -2.55%.
Compound COc1ccc2c(c1)cc(/C=C/[N+](=O)[O-])n2C has an Inhibition (Klebsiella pneumoniae) of 9.01%, an Inhibition (Candida albicans) of 2.82% and an Inhibition (Cryptococcus neoformans) of 4.17%.
Compound O=C(Cc1c[nH]c2ccccc12)N/N=C/c1ccco1 has an Inhibition (Klebsiella pneumoniae) of 10.08%, an Inhibition (Candida albicans) of -1.03% and an Inhibition (Cryptococcus neoformans) of -6.47%.
Work on COc1ccc(-c2cc(-c3cc4c(OC)ccc(OC)c4nc3Cl)cc(=O)[nH]2)cc1 yielded an Inhibition (Klebsiella pneumoniae) of 5.89%, an Inhibition (Candida albicans) of 0.7% and an Inhibition (Cryptococcus neoformans) of -87.69%.
Work on CCOC(=O)C1=C(C)OC(N)=C(C#N)C1c1ccccc1OC (stereo unspecified) yielded an Inhibition (Klebsiella pneumoniae) of 15.52%, an Inhibition (Candida albicans) of 23.3% and an Inhibition (Cryptococcus neoformans) of -0.68%.
